Consider 23 compounds from PubChem BioAssay (EPA / NIEHS).

Molecules are shown by their SMILES. “And” between values parts separate entries of the source, which are not always exact repeats. Equal entries are not always repeated. The source made the active and inactive calls. Rule for the calls: active = hit-call score of the fitted dose curve at least 0.9, where 1 is the maximum; inactive = score below 0.9.

Chain of Cellular tumor antigen p53 (Homo sapiens) (P04637 whole entry, looked up): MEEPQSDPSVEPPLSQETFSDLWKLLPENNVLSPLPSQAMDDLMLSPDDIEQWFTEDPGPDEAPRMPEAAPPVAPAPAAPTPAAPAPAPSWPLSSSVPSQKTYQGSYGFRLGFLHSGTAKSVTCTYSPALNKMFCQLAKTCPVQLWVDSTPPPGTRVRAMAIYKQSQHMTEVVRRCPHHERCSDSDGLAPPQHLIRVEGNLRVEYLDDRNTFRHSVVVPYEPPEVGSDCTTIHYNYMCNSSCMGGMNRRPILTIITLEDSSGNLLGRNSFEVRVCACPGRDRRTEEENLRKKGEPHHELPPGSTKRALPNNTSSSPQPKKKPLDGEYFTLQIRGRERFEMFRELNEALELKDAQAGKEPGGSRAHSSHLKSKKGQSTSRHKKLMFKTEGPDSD

The target in one assay is Cellular tumor antigen p53 (Homo sapiens) (UniProt P04637). As to the kind of experiment: ATG_p53_CIS: Attagene CIS-FACTORIAL HepG2 Assay for human p53 Transcription Factor (AID 2282994). To be noted: HepG2 p53 cis-element reporter, Attagene mRNA; actives raise or lower the signal. The essentials:
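HepG2 cells transiently transfected with multiplexed cis-regulated reporter transcription units read endogenous TF activity. After 24 h compound exposure, reporter mRNA was quantified by RT-PCR, fluorescent labelling, HpaI digestion and capillary electrophoresis; bidirectional fits versus DMSO baseline.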
On to `CCCCCCCCCCCCCCCCCC[N+](C)(C)Cc1ccccc1`, for which the outcome was inactive.
In the case of `c1cc[nH]c1`, the compound was classed as inactive.
As for `CC1=CC(=O)c2ccccc2C1=O`, the call was inactive.
Regarding `CCCCCCCCC(C)=O`, the compound was classed as inactive.
On the same count and under the same terms, for `CCCCCCCC(OC)OC` the value was “inactive”; for `CCO[Si](C)(C)OCC`, “inactive”.
The AC50 is the concentration at which the activity in the assay is half-maximal. As for `CCCCCCOC(=O)c1ccc(O)cc1`, the AC50 was 52.2 µM (active).
For `CCCC=O`, the outcome was inactive.
Consider `O=C(NCc1ncc(C(F)(F)F)cc1Cl)c1c(Cl)cccc1Cl`, for which the compound was classed as inactive.
With `O=C1c2ccc(O)c(O)c2C(=O)c2c(O)ccc(O)c21`, the call was inactive.
Turning to `CC(C)(c1ccc(Oc2ccc(N)cc2)cc1)c1ccc(Oc2ccc(N)cc2)cc1`, the outcome was inactive.
Still for that read-out and setting: under `O=C(O)CCC(F)(F)C(F)(F)C(F)(F)C(F)(F)C(F)(F)F` stands “inactive”; under `O=C(F)C(F)(F)C(F)(F)C(F)(F)C(=O)F`, “inactive”; under `C[C@]12CC[C@@H]3c4ccc(O)cc4CC[C@H]3[C@@H]1CC[C@@H]2OC(=O)CCC1CCCC1`, “inactive”.
Still for that read-out and setting: under `OCCN1CN(CCO)CN(CCO)C1` stands “inactive”.

Read-out in another assay: not listed separately
As to the kind of experiment: BSK_3C_TissueFactor: BioMAP Diversity Plus: 3C Assay for Tissue Factor Biomarker Activity (AID 2282997). To be noted: BioMAP 3C HUVEC, tissue factor biomarker readout; actives raise or lower the signal. The essentials:
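Endothelial monolayers (human umbilical vein, primary) are dosed, incubated 24 h, and assayed for Tissue Factor by ELISA; DMSO serves as negative control for bidirectional fitting.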
For `Cc1ccc(C(=O)c2ccccc2)cc1`, the AC50 was 11.3 µM (active).
With `C=CC(=O)OCCC(F)(F)C(F)(F)C(F)(F)C(F)(F)C(F)(F)C(F)(F)C(F)(F)C(F)(F)F`, the result was inactive.
As to `CC1=NN(c2ccccc2)C(=O)C1`, the AC50 was 4.46 µM (active).
Take `CCCCCCCCCCCCCCCCCC[N+](C)(C)Cc1ccccc1`: the AC50 was 1.17 µM (active).

Read-out in the next assay: not listed separately
As to the kind of experiment: BSK_3C_uPAR: BioMAP Diversity Plus: 3C Assay for Urokinase-type plasminogen activator receptor (uPAR) Biomarker Activity (AID 2282998). As to conditions: BioMAP 3C HUVEC, uPAR biomarker ELISA; actives raise or lower the signal. Put shortly: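 HUVEC primary cells; 24 h post-dose; uPAR by ELISA; gain or loss of signal fitted bidirectionally vs DMSO baseline.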
A general note: ELISA stands for enzyme-linked immunosorbent assay.
Take `Cc1ccc(C(=O)c2ccccc2)cc1`: the result was inactive.
Still for that read-out and setting: under `C=CC(=O)OCCC(F)(F)C(F)(F)C(F)(F)C(F)(F)C(F)(F)C(F)(F)C(F)(F)C(F)(F)F` stands “inactive”.
Same read-out and setting: under `OCC(F)(F)C(F)(F)C(F)(F)C(F)(F)C(F)(F)C(F)(F)C(F)(F)C(F)(F)C(F)(F)C(F)(F)C(F)(F)F` stands “inactive”.
`O=S(=O)(O)C(F)(F)C(F)(F)C(F)(F)C(F)(F)C(F)(F)C(F)(F)C(F)(F)C(F)(F)C(F)(F)C(F)(F)F`: the half-maximal activity concentration (AC50) was 24.6 µM (active) and 13.3 µM (active).
Consider `Oc1cc2ccccc2cc1O`, for which the outcome was inactive.
In the case of `CC1=NN(c2ccccc2)C(=O)C1`, the outcome was inactive.
As for `O=P(O)(O)CCC(F)(F)C(F)(F)C(F)(F)C(F)(F)C(F)(F)C(F)(F)C(F)(F)C(F)(F)F`, the outcome was inactive.
With `CCCCCc1ccc(O)cc1`, the concentration at half-maximal activity (AC50) is 13.8 µM (active).
Same read-out and setting: under `CCCCCCCCCCCCCCCCCC[N+](C)(C)Cc1ccccc1` stands 0.35 µM (active).
Consider `O=C(NCc1ncc(C(F)(F)F)cc1Cl)c1c(Cl)cccc1Cl`, for which the result was inactive.
On to `O=C1c2ccc(O)c(O)c2C(=O)c2c(O)ccc(O)c21`, for which the AC50 is 8.14 µM (active).
For the compound `O=C(O)CCC(F)(F)C(F)(F)C(F)(F)C(F)(F)C(F)(F)F`, the outcome was inactive.
For the compound `OCCN1CN(CCO)CN(CCO)C1`, the half-maximal activity concentration (AC50) is 32.6 µM (active).

Read-out in another assay: not listed separately
As to the kind of experiment: BSK_3C_VCAM1: BioMAP Diversity Plus: 3C Assay for Vascular cell adhesion molecule 1 (VCAM1) Biomarker Activity (AID 2282999). To be noted: BioMAP 3C HUVEC, VCAM1 ELISA, cytokine-stimulated; actives raise or lower the signal. Put shortly: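 Human umbilical vein endothelial cells (3C system), biomarker read by ELISA 24 h after dosing; bidirectional fit against DMSO baseline. Cytotoxicity tracked by SRB total-protein staining in parallel cultures at biomarker time.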
As to `Cc1ccc(C(=O)c2ccccc2)cc1`, the half-maximal activity concentration (AC50) was 26.3 µM (active).
Turning to `C=CC(=O)OCCC(F)(F)C(F)(F)C(F)(F)C(F)(F)C(F)(F)C(F)(F)C(F)(F)C(F)(F)F`, the outcome was inactive.
On the same count and under the same terms, under `OCC(F)(F)C(F)(F)C(F)(F)C(F)(F)C(F)(F)C(F)(F)C(F)(F)C(F)(F)C(F)(F)C(F)(F)C(F)(F)F` stands “inactive”.
In the case of `O=S(=O)(O)C(F)(F)C(F)(F)C(F)(F)C(F)(F)C(F)(F)C(F)(F)C(F)(F)C(F)(F)C(F)(F)C(F)(F)F`, the outcome was inactive.
In the case of `Oc1cc2ccccc2cc1O`, the outcome was inactive.
With `CC1=NN(c2ccccc2)C(=O)C1`, the result was inactive.
Same read-out and setting: under `O=P(O)(O)CCC(F)(F)C(F)(F)C(F)(F)C(F)(F)C(F)(F)C(F)(F)C(F)(F)C(F)(F)F` stands “inactive”.
In the case of `CCCCCc1ccc(O)cc1`, the AC50 was 23.7 µM (active).
Regarding `CCCCCCCCCCCCCCCCCC[N+](C)(C)Cc1ccccc1`, the AC50 was 1.91 µM (active).
Take `O=C(NCc1ncc(C(F)(F)F)cc1Cl)c1c(Cl)cccc1Cl`: the result was inactive.
In the case of `O=C1c2ccc(O)c(O)c2C(=O)c2c(O)ccc(O)c21`, the outcome was inactive.
The same measure, in the same setting: under `O=C(O)CCC(F)(F)C(F)(F)C(F)(F)C(F)(F)C(F)(F)F` stands “inactive”.
`OCCN1CN(CCO)CN(CCO)C1`: the half-maximal activity concentration (AC50) is 32.8 µM (active).
